Bioassay records: PubChem, National Center for Advancing Translational Sciences (NCATS)
Sampled rows, rich in hits. Any-hit rate of the full collection: about 19%.
DT40 TDP1 CPT = DT40-hTDP1 cell growth loss with CPT; 420,000 tested, 12% active; AID 686979; chicken DT40 Tdp1-/-;hTDP1 cells + 20 nM CPT, ATP luminescence, 48 h; Potency, µM (titrated, usually from 46.2 µM), inactives show at the highest dose activity change, negative = growth inhibition, most hits filed as inhibitors; further: potency means the concentration at half of the fitted maximal effect; nearly all actives have a fitted effect of over 55% in size
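Chicken DT40 Tdp1-/- cells complemented with human TDP1, 400 cells/well, exposed to compounds plus 20 nM camptothecin for at least 48 h at 37 C; viability read as ATP content by CellTiter-Glo luminescence.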
ELG1 DNA repair = inhibitors of ELG1-dependent DNA repair in HEK293T cells; 330,000 tested, 2.3% active; HEK293T ELG1-luciferase reporter, luminescence, 16 h; DNA damage induced by 5-fluorouridine; Potency, µM (titrated, usually from 46.1 µM), for the others: top-dose activity change, negative = inhibition, actives largely listed as inhibitors; further: potency means the concentration at half of the fitted maximal effect; nearly all actives have a fitted effect of over 55% in size
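Luminescence from the luciferase reporter, measured 30 min after ONE-Glo reagent at room temperature, was the read-out. Beforehand, 2,000 cells per well were exposed for 16 hr at 37 °C to 5-fluorouridine together with compound or vehicle.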
TDP1 block = blocks human tyrosyl-DNA phosphodiesterase 1 | Q9NUW8 | recombinant TDP1, AlphaScreen DNA substrate cleavage | Potency, µM (top dose mostly 130 µM), inactives show top-dose activity change, negative = inhibition, most hits filed as inhibitors | 350,000 tested, 0.28% active; further: potency means the concentration at half of the fitted maximal effect; nearly all actives have a fitted effect of over 40% in size
Target sequence (Q9NUW8 whole entry, looked up): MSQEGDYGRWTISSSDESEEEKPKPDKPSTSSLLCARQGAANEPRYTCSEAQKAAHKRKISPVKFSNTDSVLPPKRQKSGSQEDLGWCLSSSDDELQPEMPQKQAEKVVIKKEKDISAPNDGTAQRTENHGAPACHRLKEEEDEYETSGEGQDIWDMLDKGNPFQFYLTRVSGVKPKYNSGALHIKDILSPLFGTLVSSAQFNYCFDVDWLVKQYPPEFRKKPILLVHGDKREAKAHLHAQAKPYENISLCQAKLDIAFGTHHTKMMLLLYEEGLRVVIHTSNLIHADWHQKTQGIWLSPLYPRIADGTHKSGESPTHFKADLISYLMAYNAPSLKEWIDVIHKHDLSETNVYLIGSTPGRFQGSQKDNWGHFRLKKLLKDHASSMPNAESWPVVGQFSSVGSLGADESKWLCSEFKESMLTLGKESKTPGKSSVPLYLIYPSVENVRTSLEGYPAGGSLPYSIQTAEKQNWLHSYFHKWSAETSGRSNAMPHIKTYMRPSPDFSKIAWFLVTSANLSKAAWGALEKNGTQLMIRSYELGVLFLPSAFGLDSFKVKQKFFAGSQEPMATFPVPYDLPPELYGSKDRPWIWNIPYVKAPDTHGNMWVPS
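Tdp1 1 nM final; 15 min RT w/ cpd; substrate 15 nM, 5 min; beads 10 ug/ml, 10 min; AlphaScreen read. Neg ctrl: no enzyme.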
IL1B secr inh = inflammasome signaling inhibition, IL-1 beta readout; THP-1 LPS/ATP IL-1B secretion, AlphaLISA, 16 h; hits give low values; activity change, % at 57.5 µM; 360,000 tested, 4.7% active; in the data active means activity change below about -50%; inconclusive means mostly about -30% to -49%
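Secreted IL-1B measured by AlphaLISA bead assay after 16 h compound exposure of THP-1 cells; compounds (final up to 57.5 uM) added 1 h before LPS (250 ng/mL) and ATP (1.25 mM) stimulation; lower signal means less secretion.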
Giardia killer = Giardia lamblia killing | activity change, % at 7.66 µM, hits read low | 340,000 tested, 0.15% active | Giardia lamblia trophozoite viability; in the data active means activity change below about -80%; inconclusive means between about -30% and that limit;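 further: parasites exposed to compound for two days anaerobically before the ATP read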
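Trophozoite viability was measured as ATP-dependent luminescence, read 15-30 min after reagent addition. Before that, parasites at 100 cells/well were exposed to compounds for 48 h, anaerobically, at 37 deg C.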
DT40 TDP1 no CPT = qHTS for Inhibitors of human tyrosyl-DNA phosphodiesterase 1 (TDP1): qHTS in cells in absence of CPT; Potency, µM (highest dose often 46.2 µM), without a hit: top-dose activity change, negative = growth inhibition, hits mostly inhibitors; AID 686978, 2013; DT40 Tdp1-/- hTDP1 cells, no CPT, ATP luminescence, 48 h; 420,000 tested, 15% active; further: potency means the concentration at half of the fitted maximal effect; nearly all actives have a fitted effect of over 55% in size
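Chicken DT40 Tdp1-/- cells stably complemented with human TDP1 were seeded at 400 cells/well with DMSO in place of 20 nM camptothecin. After compound pinning, cells grew at least 48 hr at 37 °C; viability read by CellTiter-Glo luminescence.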
An asterisk follows results filed as active; ? = inconclusive; . = no result given; [ ] = dose if it differs, or a comment. Unless noted, the call rests on the fitted dose curve; in most records, active means well fitted curve in the direction sought with a large enough effect; inconclusive means small, poorly fitted or top-dose-only effect, or another doubt; inactive means no such curve, though single readings can be large; an effect the other way counts as inactive or inconclusive. On the % scale 0 is the no-effect control and ±100 the full control effect.

SMILES | DT40 TDP1 CPT | ELG1 DNA repair | TDP1 block | IL1B secr inh | Giardia killer | DT40 TDP1 no CPT
CC(=O)Nc1ccn(C2OC(C(COC(C)=O)NC(=O)C(Cc3ccccc3)NC(=O)OC(C)(C)C)C(OC(C)=O)C2OC(C)=O)c(=O)n1 (stereo not given) | . | . | 4% | . | -21 | .
Cc1ccc(Cc2c(-c3ccc(C)cc3)nc3ccc(Br)cn23)cc1 | 21µM* | . | . | 47 | . | 23µM*
O=C(CSc1ncnc2nc[nH]c12)c1ccc(Cl)cc1 | ? | 9% | . | 6 | -2 | ?
CCOC(=O)c1ccc(NC(=O)c2c(NC(=O)CCC(=O)O)sc3c2CCCCC3)cc1 | 0% | ? | 7% | -17 | ? | 29µM*
c1ccc(Cc2nnc(N3CCCCC3)c3ccccc23)cc1 | -28% | 0% | 9% | -86* | 4 | ?
Cc1ccc(/C=C/c2nc3ccccc3n2S(=O)(=O)c2ccc(Br)cc2)cc1 | ? | . | -1% | . | . | 21µM*
CCc1ccc(NC(=O)CS(=O)CC(=O)Nc2ccc(-n3cnnn3)c(C)c2)cc1 (stereo not given) | -8% | -6% | 56µM* | 11 | 17 | -12%
Cc1cc(NC(=O)CSc2nc3ccccc3c(=O)n2-c2ccccc2)no1 | -7% | ? | -13% | 6 | 7 | -8%
O=C(CSCc1cnn(-c2ccccc2)c1-n1cccc1)NCc1ccccc1F | ? | . | -3% | . | . | ?
Cc1ccc(C(=O)Nc2nc3ccccc3s2)s1 | -20% | ? | 0% | -11 | -14 | -20%
O=C(CC1CCCC1)Nc1nc2ccccc2[nH]1 | ? | ? | 2% | 0 | 7 | 9.2µM*
Cc1oc2ccc(O)c(CN3CCN(Cc4ccccc4)CC3)c2c1C(=O)Nc1ccccc1 | 23µM* | . | 11% | . | . | ?
S=c1[nH]nc(COc2ccc(Cl)cc2)n1Cc1ccco1 | 4% | -18% | -2% | 12 | 1 | 21µM*
CCOC(=O)C1(CCCc2ccccc2)CCN(C(=O)c2cnn(CC)c2)CC1 | 26µM* | 6% | -3% | -24 | -2 | 18µM*
CCCc1c(C(=O)N/N=C/c2ccc(OCc3ccccc3)c(OC)c2)nnn1-c1nonc1N | ? | 8% | 5% | 26 | 3 | ?
CCOC(CCNC(=O)c1cc2c(=O)[nH]c3ccccc3c2s1)OCC | ? | -12% | . | -12 | 10 | ?
O=C(CN1CCN(C(=O)c2ccc(OCc3cn4ccccc4n3)cc2)CC1)Nc1cccc(F)c1 | 23µM* | ? | 0% | -18 | 11 | 15µM*
CN(C)C1=NC[C@H](Cc2ccccc2)N1CC1CCCCCC1 | 5.8µM* | -13% | -3% | -12 | -29 | 15µM*
COC(=O)C1(CC2CC(c3ccccc3)=NO2)CCN(C(=O)OC(C)(C)C)CC1 (stereo not given) | ? | . | . | -9 | 4 | 21µM*
Nc1ccc(Oc2cc(N)cc(Oc3ccccc3)c2)cc1 | -9% | ? | . | ? | ? | -24%
CC(C)C(C(=O)NCc1ccccc1)N(C)Cc1ccc(Cl)c(Cl)c1 (stereo not given) | ? | . | . | 0 | . | ?
CC[C@@H](NCCCn1ccc(NC(=O)OCc2ccccc2)nc1=O)c1ccccc1 | ? | . | . | -27 | . | 16µM*
CCCOc1ccccc1C1CC(=O)NC2=C1C(=O)CCC2 (stereo not given) | 4.1µM* | -11% | 2% | 53 | 1 | 4.1µM*
NS(=O)(=O)c1cccc(NS(=O)(=O)c2ccc(/C=C/C(=O)OCC(=O)c3ccccc3)cc2)c1 | 12% | 1% | 3% | -13 | -5 | -23%
CC(=O)Nc1ccc(C(=O)N2CCCc3ccccc32)cc1 | -1% | 0% | . | 25 | 11 | -1%
SMILES | DT40 TDP1 CPT | ELG1 DNA repair | TDP1 block | IL1B secr inh | Giardia killer | DT40 TDP1 no CPT
CCN1C(=O)C(Cc2nc3ccccc3c(=O)n2C)c2ccccc21 (stereo not given) | ? | 2% | 4% | 0 | 6 | 15µM*
COc1ccc(-c2csc(-c3c(N)c(C(=O)c4ccccc4)n4ccccc34)n2)cc1 | -29% | . | 5% | . | . | ?
CCOc1cc(N2CCOCC2)c(OCC)cc1NC(=O)c1ccc(-n2ccnc2)c([N+](=O)[O-])c1 | -30% | ? | 8% | 12 | -3 | 15µM*
Cc1ccc2[nH]c3c(c2c1)CCNC3=O | 1% | ? | 1% | -23 | -9 | -12%
O=C(Nc1ccc(Cl)cc1F)c1ccc2c(c1)C(=O)N(Cc1ccncc1)C2=O | 0% | -2% | -10% | -10 | 2 | ?
CCOc1ncccc1C(=O)Nc1cc2c(cc1Br)OCCO2 | 21µM* | -30% | -3% | 19 | 4 | 12µM*
Cc1cc(C)c2oc(C(=O)Nc3sc4c(c3C(=O)NCc3ccco3)CCCC4)cc(=O)c2c1 | 6% | . | 5% | . | . | -6%
CCOC(=O)C[C@@H](C(=O)OCC)[C@@H]1CCCCC1=O | . | . | 6%[21 µM] | . | . | .
CCN1CCN(c2ccccc2NC(=O)c2ccc(-n3cccn3)cc2)CC1 | ? | -7% | 0% | ? | 9 | -16%
O=C(Nc1ccccc1)Nc1ccc(F)cc1F | ? | ? | -5% | -12 | -13 | 23µM*
Cc1cc(C)n(-c2ccc(NC(=O)C3CCN(Cc4ccccn4)CC3)cc2)n1 | -17% | 21% | 3% | -23 | 24 | 3%
CCOC(=O)c1ccc(NC(=O)CN2C(=O)C(CC)SC(CC)C2=O)cc1 (stereo not given) | -21% | -7% | 1% | 23 | 6 | 3%
O=C(CCSc1nc2ccccc2o1)Nc1ccccc1 | 1% | 7% | . | 17 | 12 | -25%
CCc1cccc(NC(=O)CSC2=NS(=O)(=O)c3ccccc32)c1 | 2.6µM* | 7% | 5% | ? | -2 | 4.1µM*
Cc1ccc(/C=N/NC(=O)C2COc3ccccc3O2)s1 (stereo not given) | 1.2µM* | 16% | -14% | -12 | 3 | 1.6µM*
CCC[N+](CC#CCO)(CC#Cc1ccccc1)CCC | 1% | ? | -1% | -3 | 8 | -3%
